Reference: PMC3218832

Experiments:
Experiment in all cases: protein binding microarray; high values mean tight binding
Settings in all cases: dsDNA, one strand shown
RELARELA (p65 homodimer) = RELARELA (p65 homodimer) (Homo sapiens, UniProt Q04206 1-307)
p50p50 homodimer = p50p50 homodimer (Homo sapiens, UniProt P19838 7-356)
p52p52 homodimer = biological target: T1, p52p52 homodimer (Homo sapiens, UniProt Q00653 4-332)
T1 sequence: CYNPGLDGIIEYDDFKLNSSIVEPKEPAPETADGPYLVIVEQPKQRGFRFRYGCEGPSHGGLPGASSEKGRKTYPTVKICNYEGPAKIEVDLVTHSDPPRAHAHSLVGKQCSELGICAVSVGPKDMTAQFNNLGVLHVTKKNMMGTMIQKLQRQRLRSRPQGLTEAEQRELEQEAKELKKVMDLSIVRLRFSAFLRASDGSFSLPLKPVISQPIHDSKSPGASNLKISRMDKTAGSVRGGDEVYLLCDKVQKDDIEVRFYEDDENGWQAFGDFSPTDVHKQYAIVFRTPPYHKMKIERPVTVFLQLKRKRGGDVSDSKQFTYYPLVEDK

[1] = biological target: RELA (p65) subunit of heterodimer;p50 subunit (Homo sapiens;Homo sapiens, UniProt Q04206;P19838 1-307;7-356)
RELA (p65) subunit of heterodimer;p50 subunit, sequence (Q04206 1-307, chain 1 of 2): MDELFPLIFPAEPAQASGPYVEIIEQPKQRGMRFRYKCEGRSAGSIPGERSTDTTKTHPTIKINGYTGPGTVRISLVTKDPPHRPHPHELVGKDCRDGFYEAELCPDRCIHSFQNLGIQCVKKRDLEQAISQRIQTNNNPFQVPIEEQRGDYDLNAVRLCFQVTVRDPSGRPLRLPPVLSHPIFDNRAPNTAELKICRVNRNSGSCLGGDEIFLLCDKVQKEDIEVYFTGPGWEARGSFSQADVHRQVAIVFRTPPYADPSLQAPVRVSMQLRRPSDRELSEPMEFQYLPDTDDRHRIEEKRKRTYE
RELA (p65) subunit of heterodimer;p50 subunit, sequence (P19838 7-356, chain 2 of 2): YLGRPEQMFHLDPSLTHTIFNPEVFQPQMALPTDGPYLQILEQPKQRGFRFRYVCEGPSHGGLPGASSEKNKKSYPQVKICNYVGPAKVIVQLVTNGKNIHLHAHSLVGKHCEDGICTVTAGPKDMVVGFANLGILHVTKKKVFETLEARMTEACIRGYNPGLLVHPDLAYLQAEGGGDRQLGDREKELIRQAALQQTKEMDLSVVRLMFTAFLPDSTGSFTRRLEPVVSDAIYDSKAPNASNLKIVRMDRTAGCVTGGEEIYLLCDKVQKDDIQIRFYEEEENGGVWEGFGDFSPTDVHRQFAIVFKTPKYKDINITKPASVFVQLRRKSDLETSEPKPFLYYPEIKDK

[2] = biological target: RELA (p65) subunit of heterodimer;p52 subunit (Homo sapiens;Homo sapiens, UniProt Q04206;Q00653 1-307;4-332)
RELB subunit;p50 subunit = RELB subunit;p50 subunit (Homo sapiens;Homo sapiens, UniProt Q01201;P19838 120-401;7-356)
RELB subunit;p52 subunit = biological target: T2, RELB subunit;p52 subunit (Homo sapiens;Homo sapiens, UniProt Q01201;Q00653 120-401;4-332)
T2 sequence 1: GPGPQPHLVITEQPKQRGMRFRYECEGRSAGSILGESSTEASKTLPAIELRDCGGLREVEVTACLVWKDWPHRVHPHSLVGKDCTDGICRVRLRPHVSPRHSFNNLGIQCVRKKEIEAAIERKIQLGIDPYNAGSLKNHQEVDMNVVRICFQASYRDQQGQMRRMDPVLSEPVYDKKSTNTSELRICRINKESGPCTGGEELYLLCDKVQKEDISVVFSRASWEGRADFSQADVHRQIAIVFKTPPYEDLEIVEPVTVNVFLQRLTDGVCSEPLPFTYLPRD
T2 sequence 2: T1 sequence

[3] = biological target: C-Rel subunit;p50 subunit (Homo sapiens;Homo sapiens, UniProt Q04864;P19838 1-285;7-356)
[4] = biological target: T3, C-Rel subunit;p52 subunit (Homo sapiens;Homo sapiens, UniProt Q04864;Q00653 1-285;4-332)
T3 sequence 1: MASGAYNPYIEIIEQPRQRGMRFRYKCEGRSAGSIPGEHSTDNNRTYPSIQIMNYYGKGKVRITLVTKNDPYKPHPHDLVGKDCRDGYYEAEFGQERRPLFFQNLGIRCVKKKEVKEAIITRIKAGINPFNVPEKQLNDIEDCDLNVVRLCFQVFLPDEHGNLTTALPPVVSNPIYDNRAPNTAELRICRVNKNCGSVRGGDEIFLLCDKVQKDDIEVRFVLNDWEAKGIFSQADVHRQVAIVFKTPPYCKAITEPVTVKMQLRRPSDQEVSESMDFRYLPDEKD
T3 sequence 2: T1 sequence

p50p50 homodimer, sequence (P19838 7-356): as the sequence (P19838 7-356, chain 2 of 2) above
RELARELA (p65 homodimer), sequence (Q04206 1-307): as the sequence (Q04206 1-307, chain 1 of 2) above

Sequence	binding signal (RELARELA (p65 homodimer)) [z-score]	binding signal (p50p50 homodimer) [z-score]	binding signal (p52p52 homodimer) [z-score]	binding signal [1] [z-score]	binding signal [2] [z-score]	binding signal (RELB subunit;p50 subunit) [z-score]	binding signal (RELB subunit;p52 subunit) [z-score]	binding signal [3] [z-score]	binding signal [4] [z-score]
GGGATCGTCCT	0.173	-0.724	0.0256	-0.544	-0.296	-0.598	-0.614	-0.493	-0.166
CGGGTATTCCT	1.71	0.73	1.4	0.593	1.06	0.353	0.712	0.468	1.22
CAATTATCCCC	0.4	1.12	1.04	1.31	1.12	1.3	1.33	1.2	0.884
CAAGGATTCCC	1.01	0.585	0.314	0.704	0.382	0.457	0.419	0.93	0.576
AGGTGACTCCT	-0.642	-0.518	-0.228	-0.661	-0.704	-0.778	-0.791	-0.985	-0.779
CAGTGAACCCC	-0.0364	-0.483	-0.201	-0.227	-0.346	-0.298	-0.205	-0.189	-0.119
CAAGATCTCCT	-0.508	-1.36	-0.744	-1.11	-1.02	-1.04	-1.06	-1.49	-1.01
GGAGTCGTCCT	-0.136	-1.28	-0.582	-0.993	-0.875	-1.03	-0.714	-1.4	-0.812
GGAGTCTCCCC	1.17	0.531	0.409	1.27	0.997	0.547	0.514	0.822	0.954
AAATTGCTCCT	-0.35	-1.61	-0.602	-0.644	-0.813	-0.967	-0.7	-1.33	-0.903
GAGAGCGCCCT	-0.857	-1.91	-0.661	-0.903	-1.01	-1	-0.95	-1.31	-0.822
AAATAGATCCC	-0.751	-0.68	-0.334	-0.662	-0.554	-0.403	-0.661	-0.87	-0.679
AGAGAGGCCCC	-0.813	-0.259	-0.348	-0.461	-0.565	-0.342	-0.35	-0.436	-0.513
AAGAGTACCCT	-0.409	0.828	0.248	0.398	0.224	0.66	0.374	0.116	0.104
GAGTGTACCCC	0.11	-0.176	-0.057	0.0359	0.0373	0.15	0.337	0.0895	0.24
